Test results taken from the supplement of paper PMC10849652.
Of roughly 7,900 targets only a part is listed; those with a hit were picked by preference. About 0.6% of all pairs of compound and target were hits.

compound: CN(CCOC1=CC=C(C=C1)C[C@H]2C(=O)NC(=O)S2)C3=CC=CC=N3 (racemic) [rosiglitazone]; assay: log2 fold change, soluble protein after heating vs DMSO (PISA); higher = thermal stabilisation; K562 cells, 10 uM, 30 min; active = over 0.2 and 3.5 SD of the protein, either way, in both replicates (recomputed)
Method in brief: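 K562 cells at 2×10^6 cells/mL were given 10 μM compound for 30 min. Aliquots then went through 3 min of heating across 48°C-58°C, were pooled, and were extracted in PBS with 0.5% NP-40 at 4°C, and the supernatant after 21,000xg for 90 min was quantified by TMTpro 16plex LC-MS/MS with channel sums equalised. Thermal stability relative to control samples, from duplicates, is given as log2 fold change.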

Chain of UniProt Q86T03 (Q86T03 whole entry, looked up): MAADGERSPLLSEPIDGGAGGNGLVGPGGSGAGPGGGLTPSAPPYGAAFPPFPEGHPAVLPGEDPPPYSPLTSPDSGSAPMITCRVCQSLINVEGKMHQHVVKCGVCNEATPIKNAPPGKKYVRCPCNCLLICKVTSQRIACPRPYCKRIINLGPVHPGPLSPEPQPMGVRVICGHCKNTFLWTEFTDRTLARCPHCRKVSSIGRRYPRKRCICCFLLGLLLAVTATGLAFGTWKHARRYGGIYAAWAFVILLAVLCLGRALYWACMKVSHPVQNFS
Chain of UniProt Q99541 (Q99541 whole entry, looked up): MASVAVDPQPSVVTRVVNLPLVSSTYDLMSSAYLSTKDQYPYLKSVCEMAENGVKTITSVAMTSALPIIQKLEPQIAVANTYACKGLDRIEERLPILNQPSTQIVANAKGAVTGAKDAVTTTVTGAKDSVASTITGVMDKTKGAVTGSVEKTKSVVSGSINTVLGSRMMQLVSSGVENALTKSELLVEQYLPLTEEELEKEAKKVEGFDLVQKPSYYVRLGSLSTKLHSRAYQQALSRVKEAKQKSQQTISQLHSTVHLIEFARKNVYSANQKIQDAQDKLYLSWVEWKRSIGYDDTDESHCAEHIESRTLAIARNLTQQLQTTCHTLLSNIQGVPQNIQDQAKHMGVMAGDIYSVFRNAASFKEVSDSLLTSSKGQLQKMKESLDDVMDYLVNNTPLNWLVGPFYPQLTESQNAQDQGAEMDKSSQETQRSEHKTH
Chain of UniProt P46019 (P46019 whole entry, looked up): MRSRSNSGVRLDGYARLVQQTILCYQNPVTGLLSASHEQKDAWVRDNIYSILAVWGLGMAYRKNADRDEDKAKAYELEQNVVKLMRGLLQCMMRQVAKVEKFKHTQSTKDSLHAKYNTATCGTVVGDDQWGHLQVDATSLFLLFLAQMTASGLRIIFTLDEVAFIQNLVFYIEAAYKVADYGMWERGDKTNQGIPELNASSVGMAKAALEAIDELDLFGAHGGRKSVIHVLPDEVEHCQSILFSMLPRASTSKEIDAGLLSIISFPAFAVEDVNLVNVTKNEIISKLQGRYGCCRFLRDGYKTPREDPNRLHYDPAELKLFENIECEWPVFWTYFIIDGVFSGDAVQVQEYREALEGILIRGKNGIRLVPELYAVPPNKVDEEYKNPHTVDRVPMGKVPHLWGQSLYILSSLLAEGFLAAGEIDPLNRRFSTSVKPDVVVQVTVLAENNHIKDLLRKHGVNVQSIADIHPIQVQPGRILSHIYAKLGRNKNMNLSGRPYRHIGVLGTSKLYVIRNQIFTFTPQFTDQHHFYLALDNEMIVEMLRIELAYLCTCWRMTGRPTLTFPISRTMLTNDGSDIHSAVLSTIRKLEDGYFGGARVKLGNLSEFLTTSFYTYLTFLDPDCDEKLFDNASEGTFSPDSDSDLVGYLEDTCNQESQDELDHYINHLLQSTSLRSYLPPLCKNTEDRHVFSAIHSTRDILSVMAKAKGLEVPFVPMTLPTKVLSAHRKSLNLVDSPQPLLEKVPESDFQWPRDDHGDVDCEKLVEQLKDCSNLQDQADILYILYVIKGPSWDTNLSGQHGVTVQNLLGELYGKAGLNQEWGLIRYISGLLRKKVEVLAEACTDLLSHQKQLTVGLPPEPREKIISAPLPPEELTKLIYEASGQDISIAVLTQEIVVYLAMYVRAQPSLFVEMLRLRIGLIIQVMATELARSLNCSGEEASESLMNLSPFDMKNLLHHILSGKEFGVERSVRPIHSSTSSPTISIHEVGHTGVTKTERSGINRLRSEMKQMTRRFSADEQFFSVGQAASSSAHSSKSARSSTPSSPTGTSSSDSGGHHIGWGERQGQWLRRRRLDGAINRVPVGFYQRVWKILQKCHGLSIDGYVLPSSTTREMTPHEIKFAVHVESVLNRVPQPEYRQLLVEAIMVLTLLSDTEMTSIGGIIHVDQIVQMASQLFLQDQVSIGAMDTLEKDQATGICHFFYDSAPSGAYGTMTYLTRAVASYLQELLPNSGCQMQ
Chain of UniProt Q16822 (Q16822 whole entry, looked up): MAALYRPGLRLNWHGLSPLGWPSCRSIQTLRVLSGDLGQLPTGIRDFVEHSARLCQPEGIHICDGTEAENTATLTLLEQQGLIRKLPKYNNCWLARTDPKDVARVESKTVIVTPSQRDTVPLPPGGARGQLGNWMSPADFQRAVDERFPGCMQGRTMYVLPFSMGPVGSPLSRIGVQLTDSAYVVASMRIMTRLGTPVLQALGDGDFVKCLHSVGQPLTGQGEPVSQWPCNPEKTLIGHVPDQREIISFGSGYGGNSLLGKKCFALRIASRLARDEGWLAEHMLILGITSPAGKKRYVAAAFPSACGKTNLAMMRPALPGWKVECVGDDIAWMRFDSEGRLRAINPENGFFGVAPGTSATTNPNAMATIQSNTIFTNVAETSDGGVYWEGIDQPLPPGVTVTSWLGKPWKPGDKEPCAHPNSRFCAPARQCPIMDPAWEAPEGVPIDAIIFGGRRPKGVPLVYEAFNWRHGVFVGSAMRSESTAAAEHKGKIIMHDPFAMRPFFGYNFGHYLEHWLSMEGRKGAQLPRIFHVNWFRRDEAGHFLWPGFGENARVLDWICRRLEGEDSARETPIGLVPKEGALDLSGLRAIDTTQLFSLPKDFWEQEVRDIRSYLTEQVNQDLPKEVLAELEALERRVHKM
Chain of UniProt P0CAP2 (P0CAP2 whole entry, looked up): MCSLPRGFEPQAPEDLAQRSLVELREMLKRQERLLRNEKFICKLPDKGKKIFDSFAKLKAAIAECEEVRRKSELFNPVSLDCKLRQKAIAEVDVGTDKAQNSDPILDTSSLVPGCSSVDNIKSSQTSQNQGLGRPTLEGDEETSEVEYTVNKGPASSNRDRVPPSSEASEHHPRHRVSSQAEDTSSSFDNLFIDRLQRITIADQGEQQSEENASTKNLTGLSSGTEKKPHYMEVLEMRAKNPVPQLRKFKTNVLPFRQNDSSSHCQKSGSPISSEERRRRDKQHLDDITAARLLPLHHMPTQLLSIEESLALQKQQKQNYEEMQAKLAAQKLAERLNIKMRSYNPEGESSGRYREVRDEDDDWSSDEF
Chain of UniProt O95453 (O95453 whole entry, looked up): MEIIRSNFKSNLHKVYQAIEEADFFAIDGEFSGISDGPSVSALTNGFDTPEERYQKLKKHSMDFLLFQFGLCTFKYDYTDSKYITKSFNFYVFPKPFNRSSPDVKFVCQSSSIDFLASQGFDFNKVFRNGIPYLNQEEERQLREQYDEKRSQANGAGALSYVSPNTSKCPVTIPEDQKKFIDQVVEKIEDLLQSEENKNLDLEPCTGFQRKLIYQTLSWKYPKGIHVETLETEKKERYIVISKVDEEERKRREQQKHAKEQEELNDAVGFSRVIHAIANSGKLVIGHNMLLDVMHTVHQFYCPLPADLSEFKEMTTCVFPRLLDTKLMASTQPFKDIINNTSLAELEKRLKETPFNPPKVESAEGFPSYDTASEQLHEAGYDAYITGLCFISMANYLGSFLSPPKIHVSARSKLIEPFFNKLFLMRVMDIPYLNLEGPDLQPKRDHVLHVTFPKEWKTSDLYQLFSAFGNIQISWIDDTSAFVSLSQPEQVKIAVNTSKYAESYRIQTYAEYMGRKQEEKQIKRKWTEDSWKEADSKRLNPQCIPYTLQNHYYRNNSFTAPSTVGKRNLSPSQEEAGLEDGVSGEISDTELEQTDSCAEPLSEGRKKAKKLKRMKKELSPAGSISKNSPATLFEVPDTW
Chain of UniProt P14618 (P14618 whole entry, looked up): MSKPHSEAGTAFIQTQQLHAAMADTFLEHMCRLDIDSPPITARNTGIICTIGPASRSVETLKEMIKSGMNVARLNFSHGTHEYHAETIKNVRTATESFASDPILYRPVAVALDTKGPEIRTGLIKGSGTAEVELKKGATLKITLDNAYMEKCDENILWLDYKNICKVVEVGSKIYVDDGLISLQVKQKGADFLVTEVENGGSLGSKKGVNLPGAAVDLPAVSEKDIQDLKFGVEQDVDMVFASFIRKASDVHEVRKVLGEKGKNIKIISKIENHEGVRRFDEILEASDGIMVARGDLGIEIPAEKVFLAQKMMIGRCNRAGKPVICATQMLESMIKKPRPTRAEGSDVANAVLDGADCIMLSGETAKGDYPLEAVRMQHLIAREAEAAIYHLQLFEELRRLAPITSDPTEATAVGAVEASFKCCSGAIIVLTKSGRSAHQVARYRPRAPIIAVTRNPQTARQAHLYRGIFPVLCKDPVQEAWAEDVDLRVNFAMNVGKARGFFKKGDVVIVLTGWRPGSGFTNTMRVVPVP
Chain of UniProt Q9Y2Y1 (Q9Y2Y1 whole entry, looked up): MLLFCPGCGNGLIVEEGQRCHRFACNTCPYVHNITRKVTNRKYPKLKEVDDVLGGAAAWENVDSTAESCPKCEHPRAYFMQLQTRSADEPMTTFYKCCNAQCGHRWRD
Chain of UniProt Q8N8N7 (Q8N8N7 whole entry, looked up): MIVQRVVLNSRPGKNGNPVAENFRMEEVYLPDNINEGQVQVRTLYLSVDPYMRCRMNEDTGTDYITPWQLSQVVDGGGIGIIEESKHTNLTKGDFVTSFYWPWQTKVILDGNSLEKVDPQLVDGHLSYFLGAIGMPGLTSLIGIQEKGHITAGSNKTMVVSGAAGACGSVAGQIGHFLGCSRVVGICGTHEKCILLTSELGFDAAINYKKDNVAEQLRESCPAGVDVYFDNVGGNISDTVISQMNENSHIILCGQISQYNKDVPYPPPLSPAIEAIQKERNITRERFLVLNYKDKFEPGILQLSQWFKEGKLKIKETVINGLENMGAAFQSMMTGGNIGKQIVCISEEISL
Chain of UniProt Q9Y5Y5 (Q9Y5Y5 whole entry, looked up): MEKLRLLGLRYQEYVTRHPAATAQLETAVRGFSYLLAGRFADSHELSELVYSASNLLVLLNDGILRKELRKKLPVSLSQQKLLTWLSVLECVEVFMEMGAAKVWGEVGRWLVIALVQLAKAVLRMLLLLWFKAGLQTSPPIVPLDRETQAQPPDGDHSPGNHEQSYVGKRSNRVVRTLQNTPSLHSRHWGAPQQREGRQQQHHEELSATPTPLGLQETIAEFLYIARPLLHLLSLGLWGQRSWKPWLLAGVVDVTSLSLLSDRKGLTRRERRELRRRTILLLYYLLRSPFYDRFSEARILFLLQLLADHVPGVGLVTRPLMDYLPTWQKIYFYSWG

log2 fold change, inactive:
PYGB (UniProt P11216) -0.004, PLCB3 (UniProt Q01970) 0.058, POLR2M (UniProt P0CAP2) 0.045, PEX16 isoform 2 (UniProt Q9Y5Y5) 0.062, PTPA (UniProt A6PVN8) -0.105, PARN (UniProt O95453) 0.017, PKM (UniProt P14618) 0.015, PRIM1 (UniProt P49642) 0.048, PCK2 (UniProt Q16822) 0.011, POLR2G (UniProt P62487) -0.01, PTDSS1 (UniProt P48651) 0.031, PHKA2 (UniProt P46019) 0.026, PISD (UniProt Q9UG56) 0.027, PIP4P1 isoform 2 (UniProt Q86T03) -0.016, PGGT1B (UniProt P53609) 0.032, PCLAF (UniProt Q15004) -0.014, POLR3K (UniProt Q9Y2Y1) -0.045, POLR2K (UniProt P53803) -0.059, PCBP1 (UniProt Q15365) 0.035, PCNT (UniProt O95613) 0.05, PTGR2 (UniProt Q8N8N7) -0.009, PLIN2 (UniProt Q99541) -0.033, PDCD6 (UniProt O75340) 0.025
